Test results reported in PubChem BioAssay (NCATS).
Results filed as inconclusive are left out. Calls of active or inactive are those of the source. Unless noted, the call rests on the fitted dose curve.

Key:
[1] = qHTS for Inhibitors of the Functional Ribonucleoprotein Complex (vRNP) of Lassa (LASV) Arenavirus: LASV Primary Screen - GLuc reporter signal (AID 1347082; calls by dose curve; tested in HEK293 reporter line; further: nearly all actives have a fitted effect of over 60% in size)
[2] = qHTS for Inhibitors of the Functional Ribonucleoprotein Complex (vRNP) of Lassa (LASV) Arenavirus: Viability assay - alamar blue signal for LASV Primary Screen (AID 1347083; calls by dose curve; tested in HEK293 reporter line; further: nearly all actives have a fitted effect of over 80% in size)
[3] = qHTS for Inhibitors of the Functional Ribonucleoprotein Complex (vRNP) of Lymphocytic Choriomeningitis Arenaviruses (LCMV): Viability assay - alamar blue signal for LCMV Primary Screen (AID 1347085; calls by dose curve; tested in HEK293 reporter line; further: nearly all actives have a fitted effect of over 80% in size)
[4] = target: Nucleoprotein (Lymphocytic choriomeningitis virus (strain Armstrong)) (UniProt P09992); test: qHTS for Inhibitors of the Functional Ribonucleoprotein Complex (vRNP) of Lymphocytic Choriomeningitis Arenaviruses (LCMV): LCMV Primary Screen - GLuc reporter signal (AID 1347086); further: nearly all actives have a fitted effect of over 70% in size

Measured: Potency
Further: series mostly up to about 57 µM.

Chain of Nucleoprotein (Lymphocytic choriomeningitis virus (strain Armstrong)) (P09992 whole entry, looked up): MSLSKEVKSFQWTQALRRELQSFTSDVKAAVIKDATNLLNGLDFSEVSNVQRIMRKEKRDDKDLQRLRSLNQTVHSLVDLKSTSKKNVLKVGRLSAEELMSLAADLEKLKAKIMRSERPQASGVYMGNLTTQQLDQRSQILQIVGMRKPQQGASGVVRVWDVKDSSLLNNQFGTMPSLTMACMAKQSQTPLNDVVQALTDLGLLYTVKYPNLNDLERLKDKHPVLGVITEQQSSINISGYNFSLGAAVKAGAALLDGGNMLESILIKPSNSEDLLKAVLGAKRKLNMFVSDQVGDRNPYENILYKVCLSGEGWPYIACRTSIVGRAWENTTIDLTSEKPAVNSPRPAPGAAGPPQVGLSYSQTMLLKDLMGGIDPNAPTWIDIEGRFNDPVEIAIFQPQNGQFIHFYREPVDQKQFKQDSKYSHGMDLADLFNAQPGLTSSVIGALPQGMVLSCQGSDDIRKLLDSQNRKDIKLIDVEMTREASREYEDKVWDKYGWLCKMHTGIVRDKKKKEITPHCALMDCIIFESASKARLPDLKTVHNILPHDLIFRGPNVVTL

C#C[C@]1(O)CC[C@H]2[C@@H]3CCc4cc(OC5CCCC5)ccc4[C@H]3CC[C@@]21C
inactive: [1] | [2] | [3] | [4]

CCN1CCCC1CN (stereo unspecified)
inactive: [1] | [2] | [3] | [4]

CCOC(=O)c1cnc2c(cnn2CC)c1NN=C(C)C
inactive: [1] | [2] | [3] | [4]

O=C(OCc1ccccc1)c1ccccc1
inactive: [1] | [2] | [3] | [4]

CN(C)CCOC(=O)C(c1ccccc1)C1(O)CCCC1 (stereo unspecified)
inactive: [1] | [2] | [3] | [4]

Nc1ccc(S(=O)(=O)Nc2ccnn2-c2ccccc2)cc1
inactive: [1] | [2] | [3] | [4]

C=CCn1c(=O)n([C@@H]2O[C@H](CO)[C@@H](O)[C@H]2O)c2nc(N)[nH]c(=O)c21
inactive: [1] | [2] | [3] | [4]

Nc1ccc(C(=O)O)c(O)c1
inactive: [1] | [2] | [3] | [4]

OCc1cccnc1
inactive: [1] | [2] | [3] | [4]
